Assay outcomes from PubChem.
GPT2 inhibitor: GPT2 alanine aminotransferase inhibition | Q8TD30 | Recombinant GPT2, coupled pyruvate oxidase/HRP Amplex Red fluorescence | Potency, µM (top dose mostly 57.7 µM), for the others: at the top dose activity change, negative = inhibition, usual class: inhibitors | hit rate 0.25% among 100,000 | AID 1671188; further: potency means the concentration at half of the fitted maximal effect; on the % scale 0 is the no-effect control and ±100 the full control effect; nearly all actives have a fitted effect of over 60% in size
Target sequence (Q8TD30 whole entry, looked up): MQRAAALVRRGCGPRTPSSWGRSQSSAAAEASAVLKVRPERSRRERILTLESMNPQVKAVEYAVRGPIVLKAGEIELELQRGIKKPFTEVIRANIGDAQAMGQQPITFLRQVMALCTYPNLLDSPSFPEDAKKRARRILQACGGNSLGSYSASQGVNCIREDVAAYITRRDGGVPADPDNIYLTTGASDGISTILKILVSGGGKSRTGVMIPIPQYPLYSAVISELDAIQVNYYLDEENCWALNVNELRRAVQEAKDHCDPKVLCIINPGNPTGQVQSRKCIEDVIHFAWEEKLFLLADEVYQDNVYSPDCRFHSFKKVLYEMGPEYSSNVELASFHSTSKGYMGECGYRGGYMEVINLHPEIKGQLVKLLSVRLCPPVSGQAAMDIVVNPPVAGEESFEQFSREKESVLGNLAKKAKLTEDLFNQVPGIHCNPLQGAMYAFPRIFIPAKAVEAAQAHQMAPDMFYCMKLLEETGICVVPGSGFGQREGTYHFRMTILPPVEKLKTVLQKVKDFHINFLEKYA
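Recombinant GPT2 (10ng/uL) with 250uM a-KG and 2mM L-alanine, 30 min at room temperature, in HEPES pH 7.5 buffer. Pyruvate detected by pyruvate oxidase/HRP/Amplex Red fluorescence after 30 min in the dark; AOA (50uM) as positive control.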
GPT2 inh cnf: confirmation of human GPT2 inhibitors | GPT2 enzyme, coupled Amplex Red pyruvate fluorescence | hit rate 90% among 95 | Potency, µM, most hits filed as inhibitors | shares compounds with GPT2 inhibitor | AID 1671187
* marks the source's active call; other numbers are inactive results; ! = repeats disagree; [ ] = remark or other dose. The entries come from a sample that favours hits as a whole. The call rests on the fitted dose curve; in most records, active means well fitted inhibition curve with a large enough effect; inconclusive means small, poorly fitted or top-dose-only effect; inactive means flat fitted curve, though single readings scatter.

O=C(O)C=Cc1ccc(O)c(O)c1 was read as GPT2 inhibitor 4.32µM* and GPT2 inh cnf 3.43*.
CCNC(=O)N[C@H]1[C@H](O)[C@@H](N2CCOCC2)[C@@H]2OC[C@H]1O2 was read as GPT2 inhibitor inactive.
Cc1cccc(OCC2(CNC(=O)C3CCOCC3)C[C@@H](O)[C@@H](O)C2)n1 (some centres not stated) was read as GPT2 inhibitor 2.0%[88.5 µM].
For Cc1ccc(CNC(=O)C2(c3ccc(NC(=O)C4CC4)cc3)CCCCC2)o1 the results were GPT2 inhibitor 1.9%.
COC1C(=O)N(C2CCN(C(=O)Cc3c[nH]c4ccccc34)CC2)C12CCOCC2 (configuration not stated) was read as GPT2 inhibitor inactive.
Screening COc1ccccc1-c1nc2cnccn2c1NCCC(=O)N1CCc2ccccc21 returned GPT2 inhibitor -27.7%.
`CC(C)C(=O)Nc1ncc(-c2cc(C(F)F)nn2-c2c(Cl)cccc2Cl)s1` gave GPT2 inhibitor 10µM*!.
O=C(CCC[C@H]1NC[C@@H]2CC1CN(Cc1ccccc1)C2)N1CCC(N2CCCCC2)CC1 was read as GPT2 inhibitor -6.3%.
For CC(C)N(Cc1ccccc1)Cc1nnc2cc(-c3nc(-c4ccccc4)no3)ccn12 the results were GPT2 inhibitor inactive.
`Cc1ncc2c(c1CNS(=O)(=O)N(C)C)CCN(C(=O)c1cccc(N3CCCC3=O)c1)C2` gave GPT2 inhibitor 1.6%.
For CNc1ncccc1C(=O)N1CCCN(Cc2ccc(F)cc2)C(C(C)C)C1 (configuration not stated) the results were GPT2 inhibitor 1.6%.
`Cc1ccc(NC(=O)CCNc2c(C)nc3cnccn23)c(F)c1` gave GPT2 inhibitor inconclusive and GPT2 inh cnf 6.85*.
`O=C(Cc1ccc(F)cc1)NC1CCN(c2ccnc3ccnn23)CC1` gave GPT2 inhibitor -5.6%[88.5 µM].
Screening O=C1NCCCCCCN(C(=O)c2cccs2)[C@H]2CCCC[C@@H]12 returned GPT2 inhibitor inactive.
O=C1CCCCC(C(=O)NCCc2c[nH]c3ccccc23)N1 (configuration not stated) was read as GPT2 inhibitor 0.6%.
CC(C)CCNC(=O)C1CC(=O)N(c2n[nH]c3ccccc23)C1 (configuration not stated) was read as GPT2 inhibitor -0.4%.
O=C(c1ccoc1)N1CCCN(Cc2ccc3c(c2)OCO3)c2ccccc21 was read as GPT2 inhibitor -9.4%.
`COCCC(=O)N[C@H]1C[C@@H](c2nc(-c3cnccn3)no2)N(C)C1` gave GPT2 inhibitor 0.5%[88.5 µM].
`COc1ccc(CNC(=O)N2CCOc3ccc(N(C)C)cc3C2)cc1` gave GPT2 inhibitor 1.78µM* and GPT2 inh cnf 0.863*.
For Cc1noc2c(-c3cccnc3NCCN3CCOCC3)cc(-c3ccccc3)nc12 the results were GPT2 inhibitor 1.3%[88.5 µM].
For Cn1c([C@H]2CCN(Cc3ccc4c(c3)OCO4)C2)nc2ccccc21 the results were GPT2 inhibitor -23.5%[88.5 µM].
For O=C(O)/C=C/c1ccc(O)c(O[C@@H]2O[C@H](CO)[C@@H](O)[C@H](O)[C@H]2O)c1 the results were GPT2 inhibitor inactive.
Cc1ccc(S(=O)(=O)N2CCn3c(n[nH]c3=O)C2)c(C)c1 was read as GPT2 inhibitor inactive.
For c1ccc2c(CCNc3ccc(Nc4ccncc4)cc3)c[nH]c2c1 the results were GPT2 inhibitor 14.1µM*! and GPT2 inh cnf 4.85*.
`O=C1C(Cl)=C(NCCN2CCOCC2)C(=O)c2ncccc21` gave GPT2 inhibitor 1.37µM* and GPT2 inh cnf 1.53*.
For CCOCCCNC(=O)[C@H]1CCC[C@H]1NC(=O)c1ccncc1 the results were GPT2 inhibitor inactive.
For O=C(c1cc(F)cc(F)c1)N1C[C@@H](CO)[C@H](c2ccccn2)C1 the results were GPT2 inhibitor inactive.
For CC(=O)Nc1ccc(CN2CCCC3(CNS(=O)(=O)c4cccnc4O3)C2)cc1 (configuration not stated) the results were GPT2 inhibitor -4.2%.
For CCNC(=O)N1CCOc2ccc(CN3CCOCC3)cc2C1 the results were GPT2 inhibitor inactive.
Screening Cc1ccc(NC(=O)CCn2ccn3nc4c(c3c2=O)CCCC4)c(F)c1 returned GPT2 inhibitor -4.1%.
Screening CN(C)CCCN1c2ccccc2Sc2ccc(C(F)(F)F)cc21 returned GPT2 inhibitor 4.4%.
For Fc1ccc(CN2CCn3c(nnc3-c3ccccc3)C2)cc1 the results were GPT2 inhibitor -0.3%[88.5 µM].
Screening COc1cccc(CN2CCNc3cnc(Nc4ccccc4)cc3C2)c1 returned GPT2 inhibitor inconclusive and GPT2 inh cnf 4.98*.
Screening CC1=C(C(=O)OC(C)C)C(c2ccccc2Cl)N2C(CC(=O)N3CCCC3)=CSC2=N1 (configuration not stated) returned GPT2 inhibitor inactive.
`Oc1ccccc1CN[C@H]1[C@H](O)[C@@H](N2CCN(c3ccccc3)CC2)[C@@H]2OC[C@H]1O2` gave GPT2 inhibitor inactive.
COc1ccccc1CN1CCNc2cnc(Nc3ccccc3)cc2C1 was read as GPT2 inhibitor inconclusive and GPT2 inh cnf 4.44*.
For O=C(/C=C/c1ccc(O)cc1)c1ccc(O)cc1O the results were GPT2 inhibitor -15.8%.
Screening O=C(Nc1ccccc1F)N1CCC(F)(C(=O)NC2CC2)CC1 returned GPT2 inhibitor -24.1%.
Screening Cc1ccc2c(c1)nc1n2[C@@H](CNC(C)C)COC1 returned GPT2 inhibitor 2.5%[88.5 µM].
Screening COc1ccccc1CN1CCNc2cnc(-c3ccccc3)cc2C1 returned GPT2 inhibitor -2.9%[88.5 µM].
`CN1CCCN(Cc2ccc3c(c2)OCO3)c2ccccc21` gave GPT2 inhibitor inconclusive and GPT2 inh cnf 3.06*.
`O=C(CCc1nnn2c1CN(S(=O)(=O)c1ccccc1)CC2)NCc1ccccc1` gave GPT2 inhibitor inactive.
O=C(O)CCCc1c[nH]c2ccccc12 was read as GPT2 inhibitor inactive.
For COc1cccc(-c2nn(-c3ccccc3)c(OC(C)=O)c2-c2ccc(NC(=O)c3ccco3)cc2)c1 the results were GPT2 inhibitor inconclusive and GPT2 inh cnf 7.69*.
Screening COc1cccc(-c2cn3c(n2)N(C(=O)c2ccco2)CCC3)c1 returned GPT2 inhibitor -14.3%.
For CC(C)[C@]1(O)CN(C(=O)Cn2[nH]c3ccccc3c2=O)C[C@H]1C the results were GPT2 inhibitor inconclusive and GPT2 inh cnf 4.32*.
For COc1ccc(NC(=O)CN2C(=O)NC3(CCC(C)CC3)C2=O)cc1 (configuration not stated) the results were GPT2 inhibitor -7.8%.
COc1ccc(CN2CCNc3cc(Nc4ccccc4)ncc3C2)cn1 was read as GPT2 inhibitor -0.1%[88.5 µM].
For Cn1nc(C2CCN(C(=O)Cc3ccccc3)CC2)c2c1CCOC2 the results were GPT2 inhibitor inactive.
`C[C@@H](CN(C)C)CN1c2ccccc2Sc2ccccc21` gave GPT2 inhibitor inactive.
Screening O=C(CC1C(=O)NCCN1CC(c1ccccc1)c1ccccc1)NCc1ccon1 (configuration not stated) returned GPT2 inhibitor -3.4%[11.5 µM].
Screening CCOc1ccccc1NC(=O)N1CCC(Oc2ncccc2C(=O)N2CCCCC2)C1 (configuration not stated) returned GPT2 inhibitor -4.2%.
Screening CC(CN1c2ccccc2Sc2ccccc21)N(C)C (configuration not stated) returned GPT2 inhibitor 10µM*!.
`O=C(NCC1CC1)c1ccc2oc(-c3ccccn3)nc2c1` gave GPT2 inhibitor inactive.
`CC(C)(C)CC(=O)N1CCC(N2C(=O)N(Cc3cccnc3)CC23CCOC3)CC1` (configuration not stated) gave GPT2 inhibitor inactive.
